USP17 inh: blocks human USP17 ubiquitin-rhodamine cleavage | A8MUK1 | purified USP17, Ub-rhodamine cleavage fluorescence, 3 h | 47,000 tested, 6.5% active | AID 1645855 | inhibition, % at 50 µM
USP10 block: blocks human USP10 ubiquitin-rhodamine cleavage; Q14694; purified USP10, Ub-rhodamine fluorescence, 60 min; inhibition, % at 20 µM; 47,000 tested, 1.1% active; AID 1645856
USP8 block: inhibitors of human USP8 deubiquitinase. P40818. purified USP8, Ub-rhodamine cleavage fluorescence, 30 min. inhibition, % at 20 µM. 47,000 tested, 4.2% active
USP28 inh: human USP28 deubiquitinase inhibition. Q96RU2. 47,000 tested, 3% active. inhibition, % at 25 µM. purified USP28, Ub-rhodamine cleavage fluorescence, 30 min
USP30 block: human USP30 deubiquitinase inhibition. Q70CQ3. purified USP30, Ub-rhodamine cleavage fluorescence. inhibition, % at 25 µM. 47,000 tested, 5.3% active. AID 1645860
Target sequence (Q70CQ3 whole entry, looked up): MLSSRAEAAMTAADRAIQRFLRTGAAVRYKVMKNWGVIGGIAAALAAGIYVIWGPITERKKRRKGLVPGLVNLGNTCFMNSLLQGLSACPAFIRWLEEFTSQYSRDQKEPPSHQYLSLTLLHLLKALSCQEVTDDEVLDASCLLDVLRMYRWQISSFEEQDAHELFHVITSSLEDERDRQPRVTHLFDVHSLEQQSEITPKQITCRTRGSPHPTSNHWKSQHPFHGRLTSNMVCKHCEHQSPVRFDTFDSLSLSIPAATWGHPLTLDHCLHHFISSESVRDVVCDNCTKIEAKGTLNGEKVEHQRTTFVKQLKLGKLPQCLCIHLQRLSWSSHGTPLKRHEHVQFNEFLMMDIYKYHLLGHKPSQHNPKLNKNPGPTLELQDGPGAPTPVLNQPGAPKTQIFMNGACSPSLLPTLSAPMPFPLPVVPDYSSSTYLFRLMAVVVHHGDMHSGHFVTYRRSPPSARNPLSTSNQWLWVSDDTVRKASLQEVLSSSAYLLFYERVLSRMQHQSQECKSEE
Numbers without * were called inactive; i = inactive; x = not tested or not shown. Shown are actives, neighbours in structure and some others; about 13% of the full set was active somewhere. No stated cut-off is given here; in the data, active means inhibition above about 30%; inactive means the rest.

SMILES	USP17 inh	USP10 block	USP8 block	USP28 inh	USP30 block
Cc1sc2nc(C3CC3)n(C3CCN(C(=O)CC(C)C)CC3)c(=O)c2c1C	19.8	7.9	11.0	8.4	40.1*
O=C(Nc1ccc(Cl)cc1)C1CCCN(c2cnccn2)C1 (stereo not drawn)	33.2*	-0.4	6.1	9.2	27.2
Cc1ccc(-c2csc3ncn(CC(=O)NC4CCSc5c(F)cccc54)c(=O)c23)cc1 (stereo not drawn)	-22.5	-4.7	3.9	-18.7	-82.8
Cc1nn(-c2ccc(Cl)cc2)c2[nH]c(=O)c(CNCc3ccco3)cc12	-73.8	-4.9	44.2*	-84.7	-389.1
Cc1ccc(C)c(N(CC(=O)Nc2ccc3c(c2)OCCO3)S(=O)(=O)c2ccccc2)c1	10.0	9.8	-84.7	20.4	30.4*
Nc1ccccc1SC(CC(=O)c1ccc(Cl)cc1)c1ccsc1 (stereo not drawn)	53.3*	7.1	72.7*	12.0	-16.3
CC1=C(C(=O)OC2CCCCCC2)C(c2ccccc2[N+](=O)[O-])CC(=O)N1 (stereo not drawn)	8.9	2.9	62.3*	6.6	5.2
Cc1cc(NC(=O)C2(c3ccc(F)cc3)CCCC2)n(-c2nc3ccccc3[nH]2)n1	0.0	10.5	70.0*	0.1	-5.4
Cc1cccc2cc(CN(c3ccccc3)S(=O)(=O)c3ccccc3)c(=O)[nH]c12	6.6	1.1	3.5	9.1	19.0
COc1ccc(C(=O)N2CCC3(CC2)OC(=O)Nc2ccccc23)cc1	7.6	-1.2	-47.7	9.7	27.8
Cc1nn(-c2ccccc2)c2[nH]c(=O)c(CNCc3ccccc3Cl)cc12	-4.1	0.9	72.3*	-0.7	-36.2
COc1ccc(C)cc1NC(=O)N1C[C@@H]2C[C@H]1C[C@@H]2NS(=O)(=O)c1ccccc1	-23.7	-12.4	-2.3	-23.7	-77.2
O=C(CC[C@@H]1NC(=O)N(Cc2ccccc2)C1=O)Nc1ccc2c(c1)OCO2	20.4	1.4	18.6	2.5	4.0
O=C(O)C1C(C(=O)Nc2ccccc2)C2(c3ccccc3)C(=O)C1(c1ccccc1)C(c1ccccc1)=C2c1ccccc1 (stereo not drawn)	93.6*	69.4*	51.0*	85.9*	82.1*
Cc1sc(NC(=O)C2(c3ccc(Cl)cc3)CCC2)nc1-c1ccc2c(c1)CCN2C(=O)C1CCCCC1	15.0	1.7	5.8	16.0	30.9*
COc1ccc(NC(=O)Cn2c(=O)n(-c3ccc(CC(=O)NCCc4ccccc4)cc3)c(=O)c3ccccc32)cc1	15.6	8.4	28.5	11.5	18.8
CCN1CCN(C(=O)c2ccccc2NC(=O)c2cc(F)ccc2-n2cnnn2)CC1	9.7	-0.5	5.5	-6.4	-4.2
O=C(Nc1ccc2c(c1)OCCCO2)c1cc(=O)[nH]c2ccccc12	46.1*	2.9	0.6	x	x
CCCn1nnc2cc(-c3noc(CNC(=O)c4cccs4)n3)ccc21	33.3*	-1.2	4.6	15.6	15.2
Cc1ccc2cc(CCNC(=O)c3ccccc3Br)c(=O)[nH]c2c1	47.9*	-0.3	2.4	2.1	-13.7
Cc1cccc(C(=O)Nc2ccccc2Sc2nc3c(c(=O)n(C)c(=O)n3C)n2C)c1	32.6*	-2.2	18.8	30.7*	71.3*
O=C(Nc1ccc2c(c1)OCO2)c1c2c(nc3ccccc13)CCN(Cc1ccccc1)C2	-110.4	-3.8	-46.0	-127.4	i
Cc1ccc2nc(NC(=O)C3CC(=O)N(Cc4ccccc4)C3)sc2c1 (stereo not drawn)	9.7	-1.7	31.2*	-4.3	-25.2
Cc1cc(C(=O)N2CC[C@@H]3CN(Cc4ccc(Cl)cc4)S(=O)(=O)[C@@H]3CC2)no1	-18.3	-1.1	-13.3	-9.2	-28.7
CCOc1cc(N2CCOCC2)c(OCC)cc1NC(=O)COC(=O)c1ccc2ncsc2c1	4.0	-1.1	2.8	-2.7	1.9
SMILES	USP17 inh	USP10 block	USP8 block	USP28 inh	USP30 block
C=C(C)[C@@H]1CC[C@]2(C)[C@H](CC[C@@H]3[C@@H](C(C)(O)CCC=C(C)C)CC[C@]32C)[C@@]1(C)CCC(=O)O (stereo partly drawn)	98.9*	92.9*	91.3*	69.4*	93.4*
COc1ccc2nc(Nc3ncc4c(n3)CCCC4=O)nc(C)c2c1	37.7*	-0.8	12.7	12.5	51.6*
COc1cc(C2CC(=O)Nc3n[nH]c(-c4ccccc4)c32)cc(OC)c1OC (stereo not drawn)	0.1	1.4	6.1	-0.5	-1.0
O=C(NCc1ccc(F)cc1)C1CCN(c2cnc(N3CCCCC3)nc2)CC1	5.0	-3.1	15.3	69.2*	-10.0
COc1ccc(O)c(C(=O)c2cnc3c(c2)c(C)nn3-c2ccc(C)cc2)c1	-9.0	-2.8	19.6	0.0	-23.6
COc1cc(-n2cnc3cc(C(=O)NCCN4CCOCC4)ccc32)cc(OC)c1OC	8.3	1.2	7.9	2.6	-0.2
COc1ccccc1CNCC(O)(c1ccccc1)c1ccc(F)cc1 (stereo not drawn)	7.7	0.1	4.5	20.2	35.9*
CN(C1CCCCC1)S(=O)(=O)N1CCCC(C(=O)NCc2ccccc2Cl)C1 (stereo not drawn)	-0.5	-0.1	-0.4	-5.0	12.4
O=C1NCC2(CCC(C(=O)NCC3CC3)CC2)Oc2ccc(Cl)cc21 (stereo not drawn)	-16.9	-0.9	-45.2	1.3	-11.3
COc1ccccc1C1Cn2c(C)cnc2CN1C(=O)c1ncoc1C (stereo not drawn)	-4.8	-2.4	-20.3	-0.1	-10.3
O=C(COC(=O)c1ccccc1Nc1ccccc1)Nc1ccc2ccccc2c1	-0.4	6.3	4.8	-6.5	-7.0
COc1cccc2cc(-c3nnc(SCC(=O)c4ccc(F)cc4)n3C)oc12	x	18.0	39.4*	0.7	8.6
CCOc1ccccc1CNC(=O)CCCN1C(=O)C(c2ccccc2)Oc2cccnc21 (stereo not drawn)	10.2	0.0	1.4	-4.0	-6.5
CC(=O)C1=C(C)Nc2nc3ccccc3n2C1c1ccc(O)cc1 (stereo not drawn)	34.5*	0.1	-1.6	0.8	-18.7
Cc1nnc(NC(=O)C2CCN(C(=O)c3ccccc3F)CC2)s1	13.5	4.3	12.2	14.1	18.2
O=C(CCn1c(=O)c2ccccc2n(CC(=O)OCc2ccccc2)c1=O)NCc1ccc2c(c1)OCO2	28.3	47.8*	26.3	8.9	26.2
O=C(C1CN(Cc2ccccn2)Cc2ccnn2C1)N1CCCC1 (stereo not drawn)	-15.4	-0.2	-70.9	-11.9	-7.3
O=C(COC(=O)C(Cc1c[nH]c2ccccc12)NC(=O)c1ccccc1Cl)Nc1cc(F)ccc1F (stereo not drawn)	31.7*	11.7	4.5	21.7	16.1
CC1(C(N)=O)CN(C(=O)CCn2nnc3ccccc32)CCO1 (stereo not drawn)	0.3	0.1	0.0	-2.1	-0.2
C[C@@H](NS(=O)(=O)c1ccc(F)c(Cl)c1)C(=O)NCc1cscn1	-0.7	0.0	0.5	-2.9	-0.2
CC(C(=O)Nc1ccccc1)n1cnc2nc(N3CCCCC3)ncc2c1=O (stereo not drawn)	69.5*	-2.3	-0.4	-21.6	-124.8
CC(CCc1ccccc1)NC(=O)c1ccc(SCCN2CCOCC2)nc1 (stereo not drawn)	-1.8	-2.0	8.4	1.3	12.6
O=C(Cc1c[nH]c2ccccc12)Nc1nc2ccccc2s1	4.8	-2.3	7.1	63.5*	-7.6
CCc1ccc(NC(=O)c2nc3nc(C)cc(C)n3n2)cc1	-11.2	2.6	0.8	-5.4	3.9
O=C(COC(=O)c1cc2ccccc2cc1O)Nc1ccc(Cl)cn1	-2.3	-7.6	36.8*	0.0	-71.4
